In all, about 410,000 compounds went through this assay and about 5,000 (1.2%) were called active. Not shown: some 13% with an inconclusive outcome. Only a selection was taken, and actives are over-represented in it overall. Unmarked numbers belong to inactive results. Calls follow the shape of the dose curve; as a rule, active = well fitted inhibition curve with a large enough effect; inconclusive = small, poorly fitted or top-dose-only effect; inactive = no such curve, though single readings can be large or run the other way.
Test: qHTS for Inhibitors of TGF-b; also: nearly all actives have a fitted effect of over 65% in size
Details: HepG2 CAGA-GFP TGF-b/SMAD3 reporter, GFP fluorescence, 18 h, TGF-beta stimulated, 500 pg/mL final; series mostly up to 46.1 µM; activity, negative = inhibition: at the top concentration
In short: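 Per well, imaged GFP fluorescence of HEPG2 CAGA-GFP cells gives the signal; cells get compound, then TGF-beta (500 pg/mL final), 18 h at 37 degrees C; %Activity versus -TGF-beta and +DMSO controls.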
% is scaled to controls: 0 for no effect and ±100 for the full control effect; potency is read from the fitted curve at half-maximal effect.

Row | Structure (SMILES) | activity, negative = inhibition | Potency
1 | CCCCSc1ncnc2c1sc1nc(N3CCOCC3)c3c(c12)CCCC3 | 4.55% | 
2 | O=C(NC1CC(=O)N(c2ccc(F)cc2)C1)c1cccs1 (centres undefined) | -3.09% | 
3 | COc1ccccc1-n1nnnc1S(=O)(=O)Cc1ccc(Cl)cc1 |  | 7.08 µM (active)
4 | O=C(Nc1ccccc1Cl)N1CCC(CN2CCCC2)CC1 | -7.51% | 
5 | Cc1ccn2c(-c3csc(Nc4ccc(C(=O)O)cc4)n3)c(C)nc2c1 | -5.02% | 
6 | Cn1c(C(=O)Nc2cccc(C(F)(F)F)c2)cc2c(=O)n3ccccc3nc21 | -8% | 
7 | CCOC(=O)c1c(SCC(=O)Nc2cccc(C)c2C)nc(=O)[nH]c1C | 14.4% | 
8 | Cc1ccc(-n2nnnc2CNC(=O)c2ccccc2C)cc1C | -0.406% | 
9 | COc1cccc(-c2cc3nc4c(c(N5CCC6(CC5)OCCO6)n3n2)CCCC4)c1 |  | 12.6 µM (active)
10 | O=C(NCc1ccc2c(c1)OCO2)C12CC3CC(CC(C3)C1)C2 | -11.2% | 
11 | CC(=O)Nc1ccc(C=CC(=O)c2ccc([N+](=O)[O-])cc2)cc1 | -0.532% | 
12 | CCOc1ccccc1NC(=O)Cn1c2ncccc2c(=O)n1-c1ccc(C)c(C)c1 | -0.756% | 
13 | CCN1CCN(c2ccc(/C=C/c3ccnc4ccccc34)cc2)CC1 | -1.72% | 
14 | Cc1oc2cc(Br)c(O)c(Br)c2c1C(=O)c1ccccc1 | -23% | 
15 | O=C(Cn1ncc2c3ccccc3n(Cc3ccccc3)c2c1=O)NC1CCCCCC1 | -2.78% | 
16 | CCCN(CCC)CCCNC(=O)Cn1cc2c(n1)-c1c(oc(C(=O)N3CCCC3)c1C)CC2 | -28.1% | 
17 | COc1ccccc1CNC(=O)c1ccccc1NC(=O)c1nsc2ccccc12 | -0.608% | 
18 | Cc1ccc(C(=O)NC23CC4CC(CC(C4)C2)C3)c(Cl)c1 | 1.93% | 
19 | CSc1ccc(NC(=O)Cn2nnnc2-c2ccccc2F)cc1 | -20.5% | 
20 | Cc1cc(-c2n[nH]c(=S)n2/N=C/C(Br)=C/c2ccccc2)n[nH]1 |  | 7.08 µM (active)
21 | Cc1c(C(=O)Nc2ccccn2)oc2ccc(Br)cc12 | 0.0321% | 
22 | O=C(c1ccccc1)N1CCN(c2cc(-c3ccccc3)nc3cc(-c4cccc(Cl)c4)nn23)CC1 | 8.56% | 
23 | CC[C@@H](C)[C@@H]1CN([C@@H](C)CN2CCC[C@H]2CN2C(N)=NC[C@H]2C(C)C)C(=N)N1CCc1ccc(Cl)c(Cl)c1 | 7.15% | 
24 | CN(c1ccccc1)S(=O)(=O)c1ccc(C(=O)N2CCN(c3ccccc3Cl)CC2)cc1 |  | 15.8 µM (active)
25 | CCN(CC)c1nc(C#N)nc(OC)n1 | -4.06% | 
26 | CC(=O)c1ccc(Nc2nc(C(N)c3ccccc3)cs2)cc1 (centres undefined) | -0.831% | 

Row | Structure (SMILES) | activity, negative = inhibition | Potency
27 | COc1ccccc1NC(=O)c1oc2ccccc2c1NC(=O)C(C)C | -0.0648% | 
28 | Cc1nnc(SC(C(=O)c2ccccc2)c2ccccc2)[nH]c1=O (centres undefined) | 1.93% | 
29 | CCOC(=O)C1=C(N)N(c2ccc(C)cc2)C2=C(C(=O)CCC2)C1c1cccs1 (centres undefined) |  | 11.2 µM (active)
30 | COc1cc(OC)c(NC(=O)Cc2ccc(-n3c(C)nc4cccnc43)cc2)cc1Cl | 0% | 
31 | CCNS(=O)(=O)c1ccc(NC(=O)CSc2nc(-c3ccco3)cc(C(F)(F)F)n2)cc1 | 0% | 
32 | O=C(NC1CC(=O)N(c2ccc(F)cc2)C1)C1CCCCC1 (centres undefined) | 7.27% | 
33 | COC(=O)c1ccc(-c2nc3cc(NC(C)=O)ccc3o2)cc1 | 1.43% | 
34 | Cc1ccc2c(=O)cc(C(=O)Nc3sc4c(c3C(=O)NCc3cccnc3)CCCC4)oc2c1 | 73.5% | 
35 | CC(C)c1ccc(OCC(=O)N(Cc2ccc(N(C)C)cc2)C2CCS(=O)(=O)C2)cc1 (centres undefined) | -13.8% | 
36 | Cc1c(Cl)cccc1NC(=O)C1CCCN(C(=O)c2cnn(-c3ccccc3)c2-n2cccc2)C1 (centres undefined) |  | 12.6 µM (active)
37 | COc1cccc(-c2cccc(NC(=O)C3CCN(C4CCC4)CC3)c2)c1 | -0.372% | 
38 | Cc1ccc(C)c(Nc2nnc(-c3ccc(C)c(S(=O)(=O)N4CCCCC4)c3)c3ccccc23)c1 | -18.5% | 
39 | Cc1ccccc1-c1nc2scc(CCNC(=O)C(=O)Nc3ccc(F)cc3F)n2n1 | -18.3% | 
40 | Cc1cc(OCC(=O)Nc2ncn[nH]2)c(C)c(C)c1Br | 2.13% | 
41 | C=C1C(=O)[C@]23C[C@H]1CCC2[C@@]1(C)C(C[C@@H]3O)[C@](C)(C(=O)O)CC[C@@H]1O (some centres undefined) |  | 10 µM (active)
42 | CC(C)c1ccc(NC(=O)CN(C)S(=O)(=O)c2ccc3c(c2)c(=O)n(C)c(=O)n3C)cc1 | -16.7% | 
43 | CCOc1ccc(N(CC)S(=O)(=O)N2CCCC(C(=O)NCc3ccc(Cl)cc3)C2)cc1 (centres undefined) |  | 17.8 µM (active)
44 | CCCCN1C(=O)C(C)=C(C)C1OCCc1ccc(OC)c(OC)c1 (centres undefined) | -21.6% | 
45 | COC(=O)N/N=C/c1cn(CCCOc2ccc(C)cc2)c2ccccc12 |  | 14.1 µM (active)
46 | Cc1onc(C(=O)NN)c1C(=O)N1CCN(C(c2ccccc2)c2ccccc2)CC1 | 3.15% | 
47 | Cc1ccc(-c2nc(CSCC(=O)NC3CCN(Cc4ccccc4)CC3)c(C)o2)cc1 |  | 11.2 µM (active)
48 | COc1ccc(-c2c(-c3ccc(OC)cc3O)nc(C)nc2C(F)(F)F)cc1 | -4.38% | 
49 | COc1ccc(C(C(=O)NC2CCCCC2)N(C(=O)CCl)c2ccccc2Cl)cc1 (centres undefined) | 5.59% | 
50 | Cc1nc(N=C(N)N)nc2c(C)cccc12 |  | 11.2 µM (active)
51 | N#Cc1ccc[n+](CC(=O)c2ccc(O)c(O)c2)c1 | 18.3% | 
52 | O=C(/C=C/Nc1ccccc1)c1cnc(-c2ccccc2)s1 | 1.26% | 

Row | Structure (SMILES) | activity, negative = inhibition | Potency
53 | COc1cc(C(=O)CCc2ccc3c(c2)OCO3)cc(OC)c1OC | 5.53% | 
54 | Cc1cc(C)n(C(=O)CCNC(=O)c2ccccc2Cl)n1 | -15% | 
55 | Cc1ccc(C(=O)Nc2ccc(OCc3cc(=O)n4c5c(sc4n3)CCCC5)cc2)cc1 | 3.16% | 
56 | O=C(CC1C(=O)N(c2ccccc2)C(=O)N1CCc1cccs1)Nc1ccc(F)cc1 (centres undefined) | -1.13% | 
57 | CCCN(CCC)CCNC(=O)c1cc2c(C)nc3ccccc3c2o1 | -30.9% | 
58 | O=c1[nH]c2cc(Br)ccc2n2cccc12 | 3.58% | 
59 | CO[C@H]1O[C@@H]2O[C@@]3(C)CC[C@@H]4[C@@H](C)CC[C@@H]([C@H]1C)[C@@]24OO3 | 13% | 
60 | CCOC(=O)c1[nH]c2ccccc2c1N=C(C)N(CC)CC | -13.3% | 
61 | CCN(CC)C(=O)C1=C(C)N(Cc2ccc(C(C)(C)C)cc2)C(=O)C(CC(=O)NCc2cccc3ccccc23)C1 (centres undefined) |  | 17.8 µM (active)
62 | Cc1ccc(Cl)cc1NC(=O)CSc1nccn1C | 1.32% | 
63 | COc1ccc(Cn2c(C(=O)O)c(CNCc3cccc(OC)c3)c3ccc(C)cc32)cc1 | 24.5% | 
64 | COc1cccc2c1C(=O)c1c(O)c3c(c(O)c1C2=O)CC(O)(C(C)=NNC(=O)c1ccc(Cl)c(Cl)c1)CC3OC1CC(N)C(O)C(C)O1 (centres undefined) |  | 1.12 µM (active)
65 | Fc1ccc(-c2nc(Nc3cccc(Cl)c3)nc3c2COc2ccccc2-3)cc1 | -2.73% | 
66 | CC1(C)CC(N2CCN(C(c3ccccc3)c3ccccc3)CC2)=CC(=[N+]2CCCCC2)C1 |  | 6.31 µM (active)
67 | CCOC(=O)C1CCCN(CC(=O)Nc2cc(C)c3c(=O)oc4ccccc4c3n2)C1 (centres undefined) | -2.9% | 
68 | Cc1ccccc1C(=O)Nc1nnc(S(=O)(=O)N(C)c2ccc(Cl)cc2)s1 |  | 8.91 µM (active)
69 | CC(NC(=S)Nc1ccccc1)C1COc2ccccc2O1 (centres undefined) | 0% | 
70 | CCOc1ccc(CNC(=O)CCc2c(C)nn(-c3ccc(N4CCCCC4)nn3)c2C)cc1 | -29.5% | 
71 | O=C(Nc1ccc(Br)cc1)c1ccc(Br)c(S(=O)(=O)NCc2ccccc2)c1 |  | 12.6 µM (active)
72 | NC(=O)C1CCN(C(=O)COc2cccc3cccnc23)CC1 | -2.64% | 
73 | CCOC(=O)c1c(S(=O)(=O)NCC(=O)Nc2ccc(C)cc2)c(C)n(C)c1C | 0.889% | 
74 | Cc1cccc(N2C(=O)N3[C@H](c4ccc(F)cc4)[C@@H]4C(=O)N(C5CCCCC5)C(=O)[C@@H]4[C@]3(Cc3ccccc3)C2=O)c1 | 17.6% | 
75 | COC(=O)c1ccc(C2CC(=O)Nc3cc(OC)c(OC)cc32)cc1 (centres undefined) | 7.58% | 
76 | CCOC(=O)c1c(NC(=O)/C(C#N)=C/c2ccccc2)sc2c1CCC2 | -10.7% | 
77 | C[N+]1(CC(=O)c2cccs2)CCOCC1 | 13.9% | 
78 | CC(=NNC(=S)N1CCCCCC1)c1ccccn1 |  | 1.26 µM (active)

Row | Structure (SMILES) | activity, negative = inhibition | Potency
79 | CS/C(=C\C(=O)c1ccco1)Nc1ccccc1Cl | -18.8% | 
80 | CCS(=O)(=O)N1CCc2cc(C(=O)N3CCN(c4ccccc4OC)CC3)ccc21 | -25.2% | 
81 | COc1ccc(-c2nnc(SCC(=O)Nc3ccc(C(C)C)cc3)nc2-c2ccc(OC)c(OC)c2)cc1OC | 0.381% | 
82 | COC(=O)c1c(NC(=O)c2cc(=O)c3c(C)cc(C)cc3o2)sc2c1CCCC2 | 5.83% | 
83 | CNC(=O)COc1ccc(S(=O)(=O)Nc2ccccc2)cc1 | 3.64% | 
84 | Cc1ccc(-c2nc3ccc(Br)cn3c2Cc2ccccc2C(F)(F)F)cc1 |  | 14.1 µM (active)
85 | CCN(c1ncnc2c1cnn2-c1ccc(C)cc1)C1CCCCC1 | 4.65% | 
86 | O=C(CC(c1cccs1)N1Cc2ccccc2C1=O)Nc1ccc(F)cc1F (centres undefined) | -4.03% | 
87 | CCC(=O)N1CCc2cc(S(=O)(=O)NCCC(=O)Nc3cccc(C)c3C)ccc21 | 3.97% | 
88 | CCCCN1CC(c2nc3ccccc3n2CCCCOc2ccc(C)cc2C)CC1=O (centres undefined) |  | 11.2 µM (active)
89 | O=C(NNc1ccccc1Cl)C(O)(c1cccc(C(F)(F)F)c1)c1cccc(C(F)(F)F)c1 |  | 15.8 µM (active)
90 | O=[N+]([O-])c1ccc(C=Nc2ccc(Cl)cc2Cl)s1 |  | 10 µM (active)
91 | Cc1cccc(NC(=O)c2ccc([N+](=O)[O-])o2)c1 |  | 11.2 µM (active)
92 | CCOc1ccc(NC(=O)c2cc(S(=O)(=O)N3CCCC3)c[nH]2)cc1 | -24.4% | 
93 | CN(C)c1ccc(/C=C/c2c3ccccc3nc3ccccc23)cc1 | -19.8% | 
94 | c1ccc(CNCc2ccc(CNCc3ccccc3)cc2)cc1 | 3.53% | 
95 | COc1ccc(NC(=O)c2sc3nc(-c4cc5cccc(OC)c5oc4=O)[nH]c(=O)c3c2C)cc1 | -21.6% | 
96 | Cc1cccc(Cn2c(CN3CCC(C(=O)NCc4ccccc4Cl)CC3)cc3ccccc32)c1 | -8.43% | 
97 | S=C(NCc1ccc(Cl)cc1)NC12CC3CC(CC(C3)C1)C2 |  | 11.2 µM (active)
98 | O=C(Nc1nnc(S(=O)(=O)N2CCOCC2)s1)c1cccc(Br)c1 | -20.5% | 
99 | COc1ccc2c(C(=O)c3ccc(C)cc3)n(CCC(N)=O)[n+]([O-])c2c1 | -22.6% | 
100 | COc1cccc(CN2CCc3nc(SCC(=O)Nc4ccccc4)[nH]c(=O)c3C2)c1 | 0.442% | 
101 | Fc1cccc(Cc2c(-c3cccc(Cl)c3)nc3ccc(Br)cn23)c1 |  | 14.1 µM (active)
102 | CC(=O)Nc1ccc2nc(SCCOc3cc(C)cc(C)c3)sc2c1 | -6.33% | 
103 | O=C(Nc1ccc2ccccc2c1[N+](=O)[O-])c1ccccc1 | -1.78% | 
104 | CCCN(CC1COc2ccccc2O1)C(=S)Nc1ccc(C)cc1 (centres undefined) | 0% | 
